Results filed as inconclusive are left out. Calls of active or inactive are those of the source. How the source made its calls: active means hit-call score of the fitted dose curve at least 0.9, where 1 is the maximum; inconclusive means response in the unintended direction; inactive means score below 0.9.
Experiment: TOX21_p53_BLA_p2_viability: Viability Assessment in the Tox21 HCT-116 p53 Agonism Beta-lactamase Assay, Phase 2 (AID 2283591);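 further: compound exposure lasted 16 h at 37 °C; actives lower the ATP signal meaning cytotoxicity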
In short: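 Cytotoxicity readout: CellTiter-Glo ATP luminescence, 30 min at room temperature, after the beta-lactamase read. Cells were HCT116 exposed 16 h at 37C to compounds pin-transferred at 217-fold dilution from DMSO stocks.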

For CC(C)CCCCCCCOC(=O)c1ccc(C(=O)OCCCCCCCC(C)C)c(C(=O)OCCCCCCCC(C)C)c1, which outcome is on record?
The outcome was “inactive”.

Which outcome does the source give for CC(C)=CCC[C@](C)(O)[C@@H]1CC=C(C)CC1 here?
Its outcome is “inactive”.

Which outcome does the source give for CC(=O)[O][Al][O]C(C)=O here?
Its outcome is “inactive”.

Which outcome does the source give for O=[N+]([O-])c1ccc(Nc2ccc(Nc3ccccc3)c(S(=O)(=O)O)c2)c([N+](=O)[O-])c1 here?
The outcome was “inactive”.
